Among the data in PubChem BioAssay are z-score and composite z-score values, retold here.

The source made the active and inactive calls. Unless noted, how the calls were made is not given here.

Experiment [1] in a line: HepG2 liver cancer cell viability effects, profiling panel, resazurin fluorescence, 24 h, PK04 Diversity Set (AID 1172). Further: test concentration not given here. To be noted: higher = more signal.
The nature of experiment [2]: basal S. cerevisiae growth modulation, no modifier, primary screen, OD600, strain BY4716, 24 h, basal condition (AID 1173). To be noted: OD600, 24 h, higher = more signal, called active from +8 up or from −8 down.
Experiment [3] is described as follows: MM1S myeloma cell viability, profiling panel, resazurin fluorescence, basal, 24 h, PK04 Diversity Set (AID 1174).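 Further: MM1S multiple myeloma cell line; test concentration not given here.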 To be noted: higher = more signal, called active from +8 up or from −8 down. On the technique in general: Alamar Blue is a resazurin reagent that responds to reducing activity.
Experiment [4] concerns the target Dihydroorotate dehydrogenase (quinone), mitochondrial (Plasmodium falciparum (isolate 3D7)) (UniProt Q08210). The experiment in a line: PfDHODH enzyme inhibitors, primary screen, biochemical, C-terminal His tag, absorbance 600 nm (AID 1175).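 Further: recombinant parasite enzyme with a five histidine tag at its C terminus; test concentration not given here.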 To be noted: DCIP absorbance 600 nm, higher = more signal, called active from +8 up or from −8 down.
A short description of experiment [5]: P. aeruginosa biofilm formation inhibitors, primary screen, strain PAO1, LB-PBS medium, absorbance 600 nm (AID 1176). Further: test concentration not given here. To be noted: P. aeruginosa PAO1 growth/biofilm, A600, 12 h; higher = more signal.
Experiment [6] can be described thus: S. cerevisiae RM11-1a growth modifiers, primary screen, strain RM11-1a, OD600, basal, 24 h (AID 1177).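 Further: cultures grown under basal conditions with no added stressor; test concentration not given here.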 To be noted: OD600, 24 h, higher = more signal, called active from +8 up or from −8 down.
Experiment [7] is described as follows: E. coli acrAB mutant growth effects, primary screen, E. coli filamentation inducers, strain DRC39, OD650, 24 h (AID 1178).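 Further: growth measured as culture turbidity by optical density at 650 nm; test concentration not given here.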 To be noted: higher = more signal, called active from +8 up or from −8 down.
A short description of experiment [8]: E. coli acrAB mutant growth effects, primary screen, E. coli filamentation inducers, strain DRC39, OD650, 48 h (AID 1179).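 Further: screen aims at cell division blockers that make cells filament.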 To be noted: E. coli DRC39 delta-acrAB growth, higher = more signal, called active from +8 up or from −8 down.
The nature of experiment [9]: RPMI8226 myeloma cell viability, profiling panel, resazurin fluorescence, basal, 24 h, PK04 Diversity Set (AID 1180).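 Further: RPMI8826 multiple myeloma cell line at 5000 cells per well; test concentration not given here.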 To be noted: higher = more signal.
Experiment [10] has as its target E3 ubiquitin-protein ligase XIAP (Homo sapiens) (UniProt P98170). The experiment in a line: XIAP binders, primary screen, biophysical, small-molecule microarray, fluorescence 635 nm (AID 1181).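 Further: score merges 667 nm emission and signal to noise over triplicate slides.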 To be noted: small-molecule microarray binding, higher = more signal.

Chain of Dihydroorotate dehydrogenase (quinone), mitochondrial (Plasmodium falciparum (isolate 3D7)) (Q08210 whole entry, looked up): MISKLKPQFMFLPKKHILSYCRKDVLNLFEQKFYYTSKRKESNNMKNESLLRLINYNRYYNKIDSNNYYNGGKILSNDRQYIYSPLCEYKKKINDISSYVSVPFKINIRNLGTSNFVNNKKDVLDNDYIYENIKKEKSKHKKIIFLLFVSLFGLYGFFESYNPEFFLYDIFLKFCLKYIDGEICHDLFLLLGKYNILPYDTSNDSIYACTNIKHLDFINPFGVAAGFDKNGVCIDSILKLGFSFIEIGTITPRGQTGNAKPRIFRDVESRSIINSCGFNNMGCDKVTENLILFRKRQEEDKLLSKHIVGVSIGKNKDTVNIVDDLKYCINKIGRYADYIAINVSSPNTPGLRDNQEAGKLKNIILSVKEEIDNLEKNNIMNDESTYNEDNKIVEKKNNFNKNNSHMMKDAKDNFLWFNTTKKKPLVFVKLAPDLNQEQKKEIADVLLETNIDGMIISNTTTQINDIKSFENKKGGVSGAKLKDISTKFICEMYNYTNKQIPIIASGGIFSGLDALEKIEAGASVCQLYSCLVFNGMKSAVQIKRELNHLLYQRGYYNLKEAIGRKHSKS
Chain of E3 ubiquitin-protein ligase XIAP (Homo sapiens) (P98170 whole entry, looked up): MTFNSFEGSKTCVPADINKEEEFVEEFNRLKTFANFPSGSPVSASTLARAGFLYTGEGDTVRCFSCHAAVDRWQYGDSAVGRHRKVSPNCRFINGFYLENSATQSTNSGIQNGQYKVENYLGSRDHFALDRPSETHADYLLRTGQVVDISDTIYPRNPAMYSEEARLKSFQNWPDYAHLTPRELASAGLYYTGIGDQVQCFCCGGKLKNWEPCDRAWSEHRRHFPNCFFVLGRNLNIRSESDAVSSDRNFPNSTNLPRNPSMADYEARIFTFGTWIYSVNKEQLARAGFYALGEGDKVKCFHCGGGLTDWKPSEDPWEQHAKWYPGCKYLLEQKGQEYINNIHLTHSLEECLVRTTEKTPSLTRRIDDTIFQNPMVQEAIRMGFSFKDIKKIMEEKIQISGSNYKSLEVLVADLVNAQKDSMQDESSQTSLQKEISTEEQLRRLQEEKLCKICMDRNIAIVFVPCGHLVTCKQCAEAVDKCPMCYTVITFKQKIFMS

Regarding `COC(=O)[C@H](Cc1ccc(O)cc1)N[C@@H](/C=C/C1CC1)[C@H](O)Cc1ccccc1`, the z-score in experiment [1] was -0.752; in [2], -3.58 (inactive); in [3] it was -0.163 (inactive); in experiment [5], -0.459 (inactive); in [6], 0.0871 (inactive); in experiment [7], -0.396 (inactive). Besides, the z-score in [8] is -0.571 (inactive); in [9] it was 0.177. Moreover, the composite z-score is -0.23 (inactive) in experiment [4] and 0.85 in experiment [10].
`CN(C)C(=O)[C@]1(Cc2ccccc2)N=C(c2ccc(OCCCO)cc2)O[C@@H]1c1ccccc1CN=[N+]=[N-]`: the z-score is 0.432 in [1]; -1.3 (inactive) in experiment [2]; -0.0662 (inactive) in experiment [3]; -0.248 (inactive) in experiment [5]; 0.22 (inactive) in experiment [6]; -0.348 (inactive) in experiment [7]. Also, the z-score in experiment [8] was 0.686 (inactive); in [9] it was 0.431. The composite z-score in [4] is -0.979 (inactive); in experiment [10] it was 0.0651.
As to `CCOc1cc(C(O)C2C=CC3C(=O)N(c4ccccc4)C(=O)C3N2Nc2ccccc2F)ccc1O` (stereo not given), the z-score in experiment [1] is -1.42; in experiment [2], -3.57 (inactive); in experiment [3], -0.454 (inactive); in experiment [5] it was 0.931 (inactive); in experiment [6], 1.78 (inactive); in experiment [7], -0.223 (inactive). Besides, the z-score in [8] was -0.541 (inactive); in [9], -0.318. The composite z-score is 0.717 (inactive) in [4] and -0.273 in experiment [10].
For the compound `O=C(N1CCOCC1)[C@@]1(Cc2ccccc2)COC(c2ccc(OCCCO)cc2)=N1`, the z-score in [1] was -0.395; in [2], -3.37 (inactive); in experiment [3], 0.13 (inactive); in experiment [5], 0.565 (inactive); in [6], -0.428 (inactive); in experiment [7], 1.26 (inactive). Also, the z-score in [8] is 0.284 (inactive); in [9], 1.15. Besides, the composite z-score in [4] was -0.641 (inactive); in experiment [10], 0.081.
For the compound `NCCCCCCNC(=O)[C@@H]1C[C@@H]2C(=O)N3CCC[C@H]3C(=O)N2[C@@H]1c1cccc(OCCO)c1`, the z-score was 0.158 in experiment [1]; -1.44 (inactive) in [2]; 0.711 (inactive) in experiment [3]; -1.23 (inactive) in experiment [5]; -0.853 (inactive) in [6]; 0.699 (inactive) in experiment [7]. Further, the figures for the z-score in experiment [8] and in [9] were 0.768 (inactive) and -0.0931, respectively. Also, the composite z-score is 0.101 (inactive) in experiment [4] and -0.0172 in experiment [10].
For the compound `O=C1N(Cc2ccccc2)c2ccccc2C[C@@]12COC(c1ccc(OCCCO)cc1)=N2`, the z-score in [1] is 0.792; in [2], -0.248 (inactive); in experiment [3] it was -1.61 (inactive); in experiment [5], 1.39 (inactive); in experiment [6], 0.903 (inactive); in experiment [7], 1.17 (inactive). Further, the z-score in [8] is -0.187 (inactive); in [9], 0.712. Also, the composite z-score is 0.0144 (inactive) in experiment [4] and 0.0578 in experiment [10].
For the compound `CCCN1C(=O)[C@@]2(c3ccc([N+](=O)[O-])cc3)CC(=O)N(CC34CC5CC(CC(C5)C3)C4)[C@@H]2c2ccc(CO)cc21`, the z-score is -0.113 in experiment [1]; -0.547 (inactive) in [2]; -0.148 (inactive) in [3]; 0.186 (inactive) in experiment [5]; -0.664 (inactive) in experiment [6]; 0.2 (inactive) in experiment [7]. The values for the z-score in experiment [8] and in experiment [9] were -0.255 (inactive) and -0.559, respectively. Besides, the composite z-score was -4.78 (inactive) in [4] and 0.0666 in experiment [10].
Turning to `COc1cc(CO)cc(I)c1O[C@H]1C=C(C(=O)NCCO)C[C@@H]2O[C@H]12`, the z-score in experiment [1] was -0.876; in [2], -11.2 (active); in experiment [3], -0.0563 (inactive); in [5] it was -0.0339 (inactive); in [6] it was 1.69 (inactive); in experiment [7], -0.364 (inactive). For the same compound, the z-score was -0.475 (inactive) in [8] and -0.408 in [9]. The results for the composite z-score in experiment [4] and in experiment [10] were -1.32 (inactive) and 0.305, respectively.
For the compound `CCCCC(=C=CC[C@H](O)c1ccc(CO)o1)CCO`, the z-score is -0.585 in experiment [1]; -0.976 (inactive) in [2]; 0.0305 (inactive) in experiment [3]; 0.224 (inactive) in experiment [5]; 0.648 (inactive) in [6]; -0.312 (inactive) in [7]. Moreover, the results for the z-score in [8] and in experiment [9] were -0.409 (inactive) and -0.34, respectively. In addition, the values for the composite z-score in experiment [4] and in [10] were -0.776 (inactive) and -0.0663, respectively.
As for `CCCCC(O)C1C=CC2C(=O)N(c3ccccc3)C(=O)C2N1Nc1ccc([N+](=O)[O-])cc1` (stereo not given), the z-score was 0.172 in experiment [1]; -0.485 (inactive) in experiment [2]; 0.519 (inactive) in [3]; 1.03 (inactive) in [5]; -0.385 (inactive) in [6]; 0.356 (inactive) in experiment [7]. Besides, the results for the z-score in [8] and in experiment [9] were 0.282 (inactive) and -0.354, respectively. Moreover, the composite z-score in experiment [4] is 0.0188 (inactive); in experiment [10], -0.156.
Turning to `CC(C)(C)N1CC=CC23O[C@@H]4/C=C\CCCOC(=O)C4[C@H]2C(=O)N(CCCO)[C@@H]3C1=O` (stereo not given in full), the z-score was 0.0873 in experiment [1]; 0.111 (inactive) in experiment [2]; 0.0928 (inactive) in experiment [3]; -0.236 (inactive) in [5]; -1.06 (inactive) in experiment [6]; 0.0362 (inactive) in experiment [7]. The z-score is -0.205 (inactive) in experiment [8] and -0.0182 in experiment [9]. Moreover, the composite z-score is -2.08 (inactive) in [4] and -0.0626 in experiment [10].
